# Assay outcomes deposited in PubChem by National Center for Advancing Translational Sciences (NCATS).
# An excerpt weighted towards active compounds, which were near 17% of everything screened.
# TGFb SMAD3 inh: TGF-b pathway inhibition; AID 588855; HepG2 CAGA-GFP TGF-b/SMAD3 reporter, GFP fluorescence, 18 h; TGF-beta stimulated, 500 pg/mL final; Potency, µM (titrated, usually from 46.1 µM), without a hit: top-dose activity, negative = inhibition, hits mostly inhibitors; 1.2% of 410,000 active; note: % is set by controls: 0 for no effect and ±100 for the full control effect; nearly all actives have a fitted effect of over 65% in size
#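 Read-out: total well GFP (ex488/em500-530) summed from mean per-cell fluorescence. Cells: HEPG2 CAGA-GFP, 1% FBS DMEM, 18 h at 37 degrees C with 500 pg/mL final TGF-beta. Unstimulated wells served as the full-inhibition control; stimulated DMSO wells = 0%.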
# ATXN2 expr inh: reduces ATXN2 reporter expression in HEK-293 cells; HEK-293 ATXN2-luciferase reporter, luminescence, 24 h; Potency, µM (titrated, usually from 57 µM), for inactives: at the top dose activity change, negative = inhibition, usual class: inhibitors; 0.72% of 360,000 active; AID 1745845; note: % is set by controls: 0 for no effect and ±100 for the full control effect; nearly all actives have a fitted effect of over 55% in size
#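 ATXN2-luciferase reporter cells (luciferase flanked by upstream and downstream ATXN2 gene portions) were treated 24 h at 37 °C with compounds at up to 57 uM. SteadyGlo luminescence gave expression; GF-AFC fluorescence gave viability.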
# ATXN viability: cell viability loss in ATXN counter-screen; S2 cells (HEK-293 line with an ATXN2-luciferase reporter) viability, CellTiter-Fluor protease fluorescence, 24 h; Potency, µM (titrated, usually from 56.7 µM), most hits filed as cytotoxic; 0.49% of 400,000 active; note: nearly all actives have a fitted effect of over 40% in size
# DT40 TDP1 CPT: DT40-hTDP1 cell growth loss with CPT; AID 686979; chicken DT40 Tdp1-/-;hTDP1 cells + 20 nM CPT, ATP luminescence, 48 h; Potency, µM (doses to about 46.2 µM), for the others: at the top dose activity change, negative = growth inhibition, most hits filed as inhibitors; 12% of 420,000 active; note: % is set by controls: 0 for no effect and ±100 for the full control effect; nearly all actives have a fitted effect of over 55% in size
#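 Chicken DT40 Tdp1-/- cells stably complemented with human TDP1 were seeded at 400 cells/well in medium containing 20 nM camptothecin, exposed to pin-transferred compounds, and grown at 37 °C for at least 48 hr. Viability was read as ATP luminescence.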
# DT40 TDP1 no CPT: qHTS for Inhibitors of human tyrosyl-DNA phosphodiesterase 1 (TDP1): qHTS in cells in absence of CPT; DT40 Tdp1-/- hTDP1 cells, no CPT, ATP luminescence, 48 h; Potency, µM (titrated, usually from 46.2 µM), for inactives: top-dose activity change, negative = growth inhibition, most hits filed as inhibitors; 15% of 420,000 active; note: % is set by controls: 0 for no effect and ±100 for the full control effect; nearly all actives have a fitted effect of over 55% in size
#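 Chicken DT40 Tdp1-/- cells complemented with human TDP1, screened without camptothecin (DMSO vehicle only), 400 cells/well. Compounds pin-transferred, cells incubated at 37 °C for at least 48 hr. Growth read as ATP-dependent luminescence (CellTiter-Glo, 30 min at RT).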
# HepG2 viability: HepG2 cytotoxicity, counter-screen for TGF-b inhibitors; Potency, µM (highest dose often 46.1 µM), for the others: at the top dose activity change, negative = cytotoxicity, hits mostly cytotoxic; HepG2 CAGA-GFP viability, ATP luminescence, 18 h; 0.76% of 410,000 active
#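 CellTiter-Glo luminescence gave cytotoxicity after 18 hours at 37 degrees C. The cells were HepG2 CAGA-GFP in 1% FBS DMEM, stimulated with 500 pg/mL TGF-beta after compound addition. %Activity was normalised to no-cell wells (complete cell-killing) and DMSO (no toxicity), and curves were fitted and classified.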
# * hit, by the source's call; i = inactive; ? = inconclusive; . = not tested or not shown; ! = not active in a repeat; [ ] = dose if it differs, or a comment. Calls come from the whole dose curve; as a rule, active = well fitted curve in the direction sought with a large enough effect; inconclusive = small, poorly fitted or top-dose-only effect, or another doubt; inactive = no such curve, though single readings can be large; an effect the other way counts as inactive or inconclusive. Potency is the fitted concentration of half-maximal effect.
SMILES,TGFb SMAD3 inh,ATXN2 expr inh,ATXN viability,DT40 TDP1 CPT,DT40 TDP1 no CPT,HepG2 viability
NC(=O)CC(NC(=O)c1cccc(Br)c1)c1ccc(N2CCC(N3CCCC3)CC2)c([N+](=O)[O-])c1 (centres undefined),?,4%,i,5%,-19%,8%
COc1ccccc1Cc1c(C2CCCCC2)nc2cc(C)c(Br)c(C)n12,.,15%,i,-21%,-28%,.
CC(=O)NCCc1c[nH]c2ccc(O)cc12,-1%,4%,i,18µM*!,-18%,4%
OC[C@H]1O[C@@H](Oc2cc(O)cc(C=Cc3ccc(O)cc3)c2)[C@H](O)[C@@H](O)[C@H]1O,.,15%,.,.,.,.
C#CCOCCOCCOCCNc1nc(N2CCN(C(=O)[C@H](CO)n3cc([C@@H](N)C(C)C)nn3)CC2)nc(N2CCN(C(=O)[C@H](CO)n3cc([C@@H](N)C(C)C)nn3)CC2)n1,-20%,4%,i,0%,-15%,9%
O=C(Nc1c(C(=O)c2ccccc2)oc2ccccc12)c1cc(-c2ccccc2O)n[nH]1,-18%,-7%,i,21µM*,18µM*,-12%
CC1=Nc2cc(C(=O)NCCCOC(C)C)ccc2Sc2ccccc21,-16%,-8%,i,16µM*,21µM*,1%
CC(C)CN(C(=O)COC(=O)c1cccc2ccccc12)c1c(N)n(Cc2ccccc2)c(=O)[nH]c1=O,-8%,-9%,?,?,16µM*,1%
O=C(c1c2c(nc3ccccc13)C(=O)N(C1CCCCC1)C2)N1CCN(c2ccc(F)cc2)CC1,8%,.,.,21µM*,26µM*,0%
CN(C)c1ccc(/C=N/NC(=O)CN(c2cccc(Cl)c2)S(C)(=O)=O)cc1Br,?,?,?,26µM*,16µM*,-30%
Cc1[nH]nc(-c2ccc(O)c(C)c2O)c1-c1cnn(-c2ccccc2)c1,7.1µM*,?,?,-13%,-21%,-10%
c1ccc(CSC2=NCCCN2)cc1,-1%,10%,i,3%,0%,2%
CCOc1c(Br)cc(C2NS(=O)(=O)N=C3CCCCCN32)cc1OC (centres undefined),-2%,8%,i,?,16µM*,2%
CCC(=O)Oc1ccc(NC(=O)c2ccc(S(=O)(=O)N3CCCC3)cc2)cc1,-7%,.,?,?,21µM*,-19%
CCOc1ccc(NC(=O)Cn2c(=O)n(Cc3ccccc3)c(=O)c3sc4ccccc4c32)cc1,11%,.,.,6.5µM*,9.2µM*,4%
CCc1ccc(NCc2cc3cc(OC)c(OC)cc3n(CC(=O)Nc3ccc(F)cc3)c2=O)cc1,-12%,3%,?,.,.,-23%
COc1cccc(C(=O)N2CCN(Cc3ccc(OC)cc3OC)CC2)c1,-6%,-4%,i,0%,-4%,1%
Cc1cc(C)c2sc(N(CCCN(C)C)C(=O)c3ccc(S(=O)(=O)N4CCCc5ccccc54)cc3)nc2c1,?,?,28µM*,10µM*,9.2µM*,-122%
CCS(=O)(=O)NCCc1csc2nc(-c3ccc(OC)cc3)nn12,1%,.,.,?,?,-3%
COc1ccc(C(=O)Nc2ccc3c(c2)OCCO3)cc1,-14%,0%,i,-28%,-15%,-21%
CC(=O)N1CCc2cc(S(=O)(=O)NCCC(=O)NCCc3ccc(Cl)cc3)ccc21,-12%,-26%,i,16µM*,?,-1%
CCC(=O)N1c2ccc(S(=O)(=O)NCCc3ccc(C)cc3)cc2CC1C (centres undefined),-23%,1%,i,-27%,-9%,-18%
COc1ccc(Cl)cc1C(=O)NNC(=S)NC(=O)c1cc(-c2ccccc2)nc2ccccc12,22%,-10%,i,?,?,-30%
c1ccc(-c2ccccc2OCCOCCN2CCCCC2)cc1,11%,-11%,i,23µM*,?,-39%
O=C(N/N=C/c1ccccc1)c1cccc2ccccc12,-4%,21%,?,?,1.3µM*,-38%
SMILES,TGFb SMAD3 inh,ATXN2 expr inh,ATXN viability,DT40 TDP1 CPT,DT40 TDP1 no CPT,HepG2 viability
COC(=O)C1CCN(Cc2ccc3c(c2)CN(C(=O)c2cc(C)nc(C)n2)CCO3)CC1,.,.,i,8%[9.04 µM],-9%,.
CCCCCCCCN1C(=O)[C@H](CC(=O)N2CCN(C(=O)c3ccco3)CC2)C[C@@]2(C(=O)OC)CCCCC=C12,.,?,?,?,23µM*,.
CCc1ccccc1NC(=O)[C@@H](c1ccccc1)N1Cc2ccccc2C1=O,-2%,8%,?,?,?,-20%
CCOc1ccc(Br)cc1S(=O)(=O)NC1CC(C)(C)NC(C)(C)C1,21%,3%,?,-17%,2%,-26%
Cc1noc(C)c1C(=O)N1CCC2(CC1)CCN(c1ccncc1)CC2,.,.,.,-26%,?,.
O=C1[C@H](Cc2ccccc2)NC/C=C\C[C@@H](c2ccc(Cl)cc2)N1Cc1ccccc1,?,.,.,13µM*,11µM*,8.9µM*
CCOc1ccc(Nc2cc(C)nc(-n3nc(C)cc3C)n2)cc1,?,-23%,?,0.46µM*,0.58µM*,-21%
c1ccc(Cn2ncc3c(N4CCCCC4)ncnc32)cc1,15%,3%,i,?,?,1%
C=C(C)Cn1c(SCC(=O)N/N=C/c2c(O)ccc3ccccc23)nc2ccccc2c1=O,?,?,i,7.3µM*,6.5µM*,-48%
CC1=NNC(=O)C1CCC(=O)N/N=C/C(Br)=C/c1ccccc1 (centres undefined),-20%,0%,i,2.9µM*,2.1µM*,7%
CCCc1nc2cc3c(cc2[nH]1)n(C)c(=O)n3C,2%,19%,i,9%,17%,-19%
CCOC(=O)c1ccc(N2C(=O)c3n[nH]c(C)c3C2c2cccc(Br)c2)cc1 (centres undefined),?,.,.,?,?,-104%
COc1cc2c(cc1OC)C(c1c(-c3c(Cl)cccc3Cl)noc1C)=NCC2,-5%,.,i,23µM*,10µM*,-15%
COCCNc1nc(-c2ccccc2F)c2sc(-c3ccccc3)cc2n1,-3%,-22%,i,18µM*,?,-16%
